23 compounds from PubChem BioAssay (NCATS) can be followed below.

Results filed as inconclusive are left out. Values without a mark were called inactive. Active and inactive are the calls of the source. Calls follow the shape of the dose curve; as a rule, active = well fitted curve in the direction sought with a large enough effect; inconclusive = small, poorly fitted or top-dose-only effect, or another doubt; inactive = no such curve, though single readings can be large; an effect the other way counts as inactive or inconclusive.

Assay [1] deals with Rap guanine nucleotide exchange factor 3 (Homo sapiens) (UniProt O95398). In words: Confirmatory qHTS for antagonist of cAMP-regulated guanine nucleotide exchange factor 3 (EPAC1) (AID 1645880). Also: nearly all actives have a fitted effect of over 55% in size. Also: potency is read from the fitted curve at half-maximal effect. In short, it runs like this:
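Nucleotide exchange uses 100 nM EPAC1, 250 nM RAP1B-BODIPY-GDP and 50 uM GDP, with compounds in a concentration-titration series. After 5 min at room temperature, fluorescence (480 nm ex/540 nm em) is read every 5 min for 30 min. Data are normalized to control ATA and DMSO.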
(In general: Quantitative high-throughput screening tests each substance at several concentrations.)

Assay [2] has the same target. The assay can be described thus: Confirmatory qHTS for agonist of cAMP-regulated guanine nucleotide exchange factor 3 (EPAC1) (AID 1645881).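 Also: EPAC1 catalysed release of BODIPY-GDP from Rap1B seen as fluorescence loss; 100% = effect of cAMP agonist control; nearly all actives have a fitted effect of over 75% in size.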
For assay [3], the target named is Rap guanine nucleotide exchange factor 4 (Homo sapiens) (UniProt Q8WZA2). The assay can be described thus: Confirmatory qHTS for agonist of cAMP-regulated guanine nucleotide exchange factor 4 (EPAC2) (AID 1645884).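 Also: nucleotide exchange releases bodipy-GDP from Rap1 and this lowers its fluorescence; % is scaled to controls: 0 for no effect and ±100 for the full control effect; nearly all actives have a fitted effect of over 65% in size.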
Assay [4] shares this target. In words: Confirmatory qHTS for antagonist of cAMP-regulated guanine nucleotide exchange factor 4 (EPAC2) (AID 1645885). Also: nearly all actives have a fitted effect of over 25% in size. Also: potency is read from the fitted curve at half-maximal effect. As to activity change, negative = inhibition: % is scaled to controls: 0 for no effect and ±100 for the full control effect.
The target in assay [5] is Rap guanine nucleotide exchange factor 3 (Homo sapiens) (UniProt O95398). In words: Counterscreen qHTS for antagonist of cAMP-regulated guanine nucleotide exchange factor 3 (EPAC1) (AID 1645888).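 Also: fluorescence loss as bound BODIPY-GDP is released from Rap1B; % of control where 0% means no effect.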 In short, it runs like this:
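Rap1B-BODIPY-GDP 250 nM + GDP 50 uM; cpds 7-pt, final 9.74 nM–152 uM (activator mode) or from 7.32 nM upwards (inhibitor mode); RT; FI 480/540 nm at 5 and 30 min, then ± cAMP, reread.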
(A counterscreen serves to expose hits that act by an unwanted route or on another target.)

Chain of Rap guanine nucleotide exchange factor 4 (Homo sapiens) (Q8WZA2 whole entry, looked up): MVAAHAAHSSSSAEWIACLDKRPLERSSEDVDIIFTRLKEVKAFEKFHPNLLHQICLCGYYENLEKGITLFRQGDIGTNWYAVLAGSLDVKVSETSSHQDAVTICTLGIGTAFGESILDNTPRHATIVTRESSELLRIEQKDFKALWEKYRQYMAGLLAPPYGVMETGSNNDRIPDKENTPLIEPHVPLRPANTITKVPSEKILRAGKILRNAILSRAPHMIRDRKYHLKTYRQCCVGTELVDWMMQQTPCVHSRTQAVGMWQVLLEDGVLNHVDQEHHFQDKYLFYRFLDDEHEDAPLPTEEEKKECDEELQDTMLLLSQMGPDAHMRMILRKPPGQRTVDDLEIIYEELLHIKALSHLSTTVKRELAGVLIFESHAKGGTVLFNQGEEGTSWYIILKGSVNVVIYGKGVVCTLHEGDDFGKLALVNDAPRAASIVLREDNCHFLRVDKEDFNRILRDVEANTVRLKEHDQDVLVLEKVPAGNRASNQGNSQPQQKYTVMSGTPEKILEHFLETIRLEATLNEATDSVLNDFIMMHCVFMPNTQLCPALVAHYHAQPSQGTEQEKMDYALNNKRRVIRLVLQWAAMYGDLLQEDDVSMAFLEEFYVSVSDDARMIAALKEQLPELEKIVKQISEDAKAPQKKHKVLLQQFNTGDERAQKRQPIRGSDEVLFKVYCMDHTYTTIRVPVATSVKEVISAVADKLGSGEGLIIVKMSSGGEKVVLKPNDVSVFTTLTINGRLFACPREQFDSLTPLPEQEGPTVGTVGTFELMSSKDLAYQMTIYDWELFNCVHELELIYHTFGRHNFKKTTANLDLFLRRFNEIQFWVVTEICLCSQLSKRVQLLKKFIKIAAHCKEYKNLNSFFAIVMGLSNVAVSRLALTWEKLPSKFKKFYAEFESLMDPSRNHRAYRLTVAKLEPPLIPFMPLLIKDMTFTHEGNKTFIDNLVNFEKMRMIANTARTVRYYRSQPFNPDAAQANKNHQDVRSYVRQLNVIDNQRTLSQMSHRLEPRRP
Chain of Rap guanine nucleotide exchange factor 3 (Homo sapiens) (O95398 whole entry, looked up): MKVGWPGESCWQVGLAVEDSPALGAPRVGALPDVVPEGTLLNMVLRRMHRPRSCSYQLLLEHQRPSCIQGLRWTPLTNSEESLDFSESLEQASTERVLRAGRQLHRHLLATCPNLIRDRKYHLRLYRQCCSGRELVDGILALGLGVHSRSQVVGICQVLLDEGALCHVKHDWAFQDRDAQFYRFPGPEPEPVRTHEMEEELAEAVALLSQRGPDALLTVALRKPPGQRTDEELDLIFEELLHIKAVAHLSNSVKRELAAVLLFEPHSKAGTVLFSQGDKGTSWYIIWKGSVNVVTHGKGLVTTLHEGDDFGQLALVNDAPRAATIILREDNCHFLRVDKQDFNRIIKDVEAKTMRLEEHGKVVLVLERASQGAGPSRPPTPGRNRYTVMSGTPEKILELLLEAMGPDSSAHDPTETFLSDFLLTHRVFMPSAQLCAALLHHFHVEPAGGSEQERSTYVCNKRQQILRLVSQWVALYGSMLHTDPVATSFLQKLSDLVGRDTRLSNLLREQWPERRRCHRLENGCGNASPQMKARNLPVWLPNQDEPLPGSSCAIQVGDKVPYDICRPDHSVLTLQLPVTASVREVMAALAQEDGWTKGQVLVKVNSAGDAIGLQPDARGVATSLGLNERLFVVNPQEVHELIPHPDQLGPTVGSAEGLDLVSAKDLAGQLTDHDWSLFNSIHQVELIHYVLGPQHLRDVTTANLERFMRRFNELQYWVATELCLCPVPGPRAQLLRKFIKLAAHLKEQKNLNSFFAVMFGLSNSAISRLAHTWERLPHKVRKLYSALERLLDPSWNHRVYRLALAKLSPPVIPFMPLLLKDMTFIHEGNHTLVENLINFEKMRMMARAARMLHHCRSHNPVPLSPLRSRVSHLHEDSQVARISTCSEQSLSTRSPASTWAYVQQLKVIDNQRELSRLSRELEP

With `COc1cccc(CNC(=O)CCCn2nc(C)c3c(C)n(-c4ccc(C)cc4)nc3c2=O)c1OC`, the Potency entry in assay [1], in assay [2], in assay [3], in assay [4] and in assay [5] was “inactive” throughout.

For `O=C(O)CCn1cc(/C=C2\NC(=S)N(c3ccccc3)C2=O)c(-c2ccc(Br)cc2)n1`, the Potency entry in assay [1], in assay [2], in assay [3], in assay [4] and in assay [5] was “inactive” in each case.

With `COc1ccc2cc(-c3cn4c(n3)sc3cc(F)ccc34)c(=O)oc2c1`, the Potency entry in assay [1], in assay [2], in assay [3], in assay [4] and in assay [5] was “inactive” in each case.

`O=C(CCNC(=O)c1ccccc1Cl)NCC(c1ccc(F)cc1)N1CCOCC1` (stereo not given): the Potency result in assay [1], in assay [2], in assay [3], in assay [4] and in assay [5] was “inactive” throughout.

Regarding `CS(=O)(=O)c1cccc(C(=O)OCC(=O)c2ccc3c(c2)OCCO3)c1`, the Potency entry in assay [1], in assay [2] and in assay [4] was “inactive” each time. Also, the activation in assay [3] was 8.5% [at 17.1 µM, percent relative to cAMP agonist control]. Besides, the activity change, negative = inhibition in assay [5] was -4.85% [at 30.8 µM].

With `CCCOC(=O)c1c(-c2ccccc2)c(-c2ccccc2)nn(C)c1=O`, the Potency result in assay [1], in assay [2], in assay [3], in assay [4] and in assay [5] was “inactive” in each case.

As to `CCOC(=O)C1C(=O)C=C(c2ccccc2)CC1c1ccccc1` (stereo not given), the Potency entry in assay [1], in assay [2] and in assay [4] was “inactive” in each case. Moreover, the activation in assay [3] was 12.3% [at 17.1 µM, percent relative to cAMP agonist control]. For the same compound, the activity change, negative = inhibition in assay [5] is -11.6% [at 30.8 µM].

Consider `c1ccc(CN(Cc2ccccc2)c2c3c(nc4ncnn24)CCC3)cc1`, for which the Potency result in assay [1], in assay [2], in assay [3], in assay [4] and in assay [5] was “inactive” throughout.

In the case of `Cc1cc(C)cc(NC(=O)N2CCC(CN3CCc4ccccc4C3)CC2)c1`, the Potency entry in assay [1], in assay [2], in assay [3], in assay [4] and in assay [5] was “inactive” throughout.

Consider `COC1C(CO)OC(n2c3c(Cl)cccc3c3c4c(c5c6cccc(Cl)c6[nH]c5c32)C(=O)NC4=O)C(O)C1O` (stereo not given), for which the Potency result in assay [1], in assay [2], in assay [3], in assay [4] and in assay [5] was “inactive” each time.

For `COc1ccc(S(=O)(=O)Nc2cccc(F)c2)cc1C`, the Potency entry in assay [1], in assay [2] and in assay [4] was “inactive” throughout. Moreover, in assay [3], the activation is 1.76% [at 17.1 µM, percent relative to cAMP agonist control]. Further, the activity change, negative = inhibition in assay [5] was -14.5% [at 30.8 µM].

With `Clc1ccc(NCc2nc3ccccc3n2CCOc2ccccc2)cc1`, the Potency entry in assay [1], in assay [2], in assay [3] and in assay [5] was “inactive” in each case. The outcome in assay [4] is “inactive [at 12.7 µM]”.

Take `CCOc1ccc(C(=O)Nc2ccc3c(c2)N(C(C)=O)CCC3)cc1OCC`: the Potency entry in assay [1], in assay [2], in assay [3], in assay [4] and in assay [5] was “inactive” throughout.

In the case of `CC1(C)Cc2c(C#N)c(N3CCN(C(=O)c4ccccc4Cl)CC3)nc(-c3ccco3)c2CS1`, the Potency in assay [1] was 26.9 µM (active). Besides, the Potency result in assay [2], in assay [3], in assay [4] and in assay [5] was “inactive” in each case.

Regarding `CCOC(=O)c1cccc(NC(=O)N2CCC(CN3CCCCCC3)CC2)c1`, the Potency result in assay [1], in assay [2], in assay [3] and in assay [5] was “inactive” in each case. Also, the outcome in assay [4] is “inactive [at 12.7 µM]”.

With `COc1ccc(C=NNc2ccc(S(=O)(=O)Nc3ccccc3C(=O)O)cc2[N+](=O)[O-])c(OC)c1`, in assay [1], the Potency was 15.1 µM (active). The Potency entry in assay [2], in assay [3], in assay [4] and in assay [5] was “inactive” each time.

With `O=C1NN(c2cccc(Br)c2)C(=O)/C1=C/c1ccc(-c2cc([N+](=O)[O-])ccc2O)o1`, the Potency in assay [1] is 16.9 µM (active). The Potency entry in assay [2], in assay [3], in assay [4] and in assay [5] was “inactive” throughout.

Take `Cc1ccc2cc(CN(Cc3ccco3)C(=O)c3ccco3)c3nnnn3c2c1`: the Potency result in assay [1], in assay [2], in assay [3] and in assay [5] was “inactive” in each case. For the same compound, the Potency in assay [4] is 75.7 µM (active).

Consider `Nc1c(C(=O)Nc2ccc3c(c2)OCCO3)nnn1Cc1cccc(Br)c1`, for which the Potency result in assay [1], in assay [2] and in assay [4] was “inactive” each time. In assay [3], the activation was 11.4% [at 17.1 µM, percent relative to cAMP agonist control]. In addition, in assay [5], the activity change, negative = inhibition was -24.5% [at 30.8 µM].

Regarding `C=CCOc1ccc(C=NNc2ccc(S(=O)(=O)Nc3ccccc3C(=O)O)cc2[N+](=O)[O-])cc1OC`, the Potency in assay [1] is 7.57 µM (active). Moreover, the Potency entry in assay [2], in assay [3], in assay [4] and in assay [5] was “inactive” throughout.

With `COCCN(CCOC)Cc1cc(=O)oc2cc(C)c(C)cc12`, the Potency result in assay [1], in assay [2] and in assay [4] was “inactive” throughout. For the same compound, the activation in assay [3] was 2.1% [at 17.1 µM, percent relative to cAMP agonist control]. For the same compound, the activity change, negative = inhibition in assay [5] is -13% [at 30.8 µM].

Turning to `CC1=Nc2ccccc2/C1=C/c1sc(=S)n(-c2cccc(C(=O)O)c2)c1O`, in assay [1], the Potency is 44.7 µM (active). Further, the Potency result in assay [2] and in assay [4] was “inactive” in each case. Besides, the activation in assay [3] is 2.42% [at 17.1 µM, percent relative to cAMP agonist control]. Moreover, the activity change, negative = inhibition in assay [5] was 11.8% [at 30.8 µM].

As to `C/C(C/C(C)=C1/SC(=S)NC1=O)=C1\SC(=S)NC1=O`, the Potency was 1.69 µM (active) in assay [1] and 21.3 µM (active) in assay [4]. Moreover, the Potency entry in assay [2], in assay [3] and in assay [5] was “inactive” each time.
